# Source: PubChem BioAssay (National Center for Advancing Translational Sciences (NCATS))
# IL1B secr inh: qHTS for Inhibitors of Inflammasome Signaling: IL-1-beta AlphaLISA Primary Screen. activity change, % at 57.5 µM. THP-1 LPS/ATP IL-1B secretion, AlphaLISA, 16 h; stronger effect = lower value. hit rate 4.7% among 360,000; in the data active = activity change below about -50%; inconclusive = mostly about -30% to -49%
#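 Secreted IL-1B measured by AlphaLISA bead assay after 16 h compound exposure of THP-1 cells; compounds (final up to 57.5 uM) added 1 h before LPS (250 ng/mL) and ATP (1.25 mM) stimulation; lower signal means less secretion.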
# ELG1 repair inh: qHTS screen for small molecules that inhibit ELG1-dependent DNA repair in human embryonic kidney (HEK293T) cells expressing luciferase-tagged ELG1; hit rate 2.3% among 330,000; HEK293T ELG1-luciferase reporter, luminescence, 16 h; DNA damage induced by 5-fluorouridine; AID 504467, 2011; Potency, µM (series often up to 46.1 µM), without a hit: at the top dose activity change, negative = inhibition, usual class: inhibitors; also: potency is read from the fitted curve at half-maximal effect; nearly all actives have a fitted effect of over 55% in size
#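 Quantitative HTS, concentration-response format. 2,000 cells/well co-treated with 5-fluorouridine and compound, 16 hr in 5% CO2 at 37 °C; ONE-Glo luminescence read after 30 min.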
# HT1080 IDH1KD tx: qHTS for induction of synthetic lethality in tumor cells producing 2HG: qHTS for the HT-1080-IDH1KD cell line; HT-1080 IDH1 knockdown viability, ATP luminescence, 48 h; Potency, µM (top dose mostly 46.1 µM), inactives show top-dose activity, negative = toxicity, hits mostly cytotoxic; hit rate 2% among 360,000;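 also: potency is read from the fitted curve at half-maximal effect; 0% = DMSO wells and -100% = cell-free medium wells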
#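 Assay cells: HT-1080 with IDH1 knockdown, 750 per well, RPMI/5% FBS. Exposure: 48 h at 37 °C following 2 h pre-incubation. Read: CellTiter-Glo luminescence; fitted concentration-response, curve class assigned.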
# TDP1 cell CPT: qHTS for Inhibitors of human tyrosyl-DNA phosphodiesterase 1 (TDP1): qHTS in cells in presence of CPT | chicken DT40 Tdp1-/-;hTDP1 cells + 20 nM CPT, ATP luminescence, 48 h | Potency, µM (titrated, usually from 46.2 µM), for inactives: at the highest dose activity change, negative = growth inhibition, hits mostly inhibitors | AID 686979, 2013 | hit rate 12% among 420,000; also: potency is read from the fitted curve at half-maximal effect; nearly all actives have a fitted effect of over 55% in size
#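 Cell growth measured by CellTiter-Glo luminescence after a minimum 48 h, 37 C compound exposure with 20 nM CPT in Tdp1-knockout DT40 cells stably expressing hTDP1, seeded 400/well; qHTS titration format.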
# TDP1 cell noCPT: qHTS for Inhibitors of human tyrosyl-DNA phosphodiesterase 1 (TDP1): qHTS in cells in absence of CPT; DT40 Tdp1-/- hTDP1 cells, no CPT, ATP luminescence, 48 h; Potency, µM (series often up to 46.2 µM), for the others: top-dose activity change, negative = growth inhibition, hits mostly inhibitors; hit rate 15% among 420,000; AID 686978, 2013; also: potency is read from the fitted curve at half-maximal effect; nearly all actives have a fitted effect of over 55% in size
#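 Seeded 400 DT40-hTDP1 cells/well (vehicle DMSO, no 20 nM CPT); pinned compounds; ≥48 hr at 37 °C; CellTiter-Glo luminescence as viability measure.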
# HT1080-NT tox: qHTS for induction of synthetic lethality in tumor cells producing 2HG: qHTS for the HT-1080-NT fibrosarcoma cell line | AID 686970, 2013 | HT-1080-NT fibrosarcoma viability, CellTiter-Glo ATP luminescence, 48 h | Potency, µM (series often up to 46.1 µM), for the others: top-dose activity, negative = less viability, most hits filed as cytotoxic | hit rate 1.6% among 360,000;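 also: NT is the 2HG producing partner of a matched IDH1 knockdown line; potency is read from the fitted curve at half-maximal effect; 0% = DMSO-treated cells and -100% = media-only wells without cells; nearly all actives have a fitted effect of over 55% in size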
#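 HT-1080-NT; 750 cells/well; 5% FBS RPMI; 48 h compound, 37 degrees C; CellTiter-Glo luminescence; curve fitting and curve-class assignment.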
# Starred values were filed as active, the others as inactive; ? = inconclusive; · = no result given; [ ] = another dose, or the depositor's remark. Shown are actives, neighbours in structure and some others; about 19% of the full set was active somewhere. Unless noted, calls follow the shape of the dose curve; as a rule, active = well fitted curve in the direction sought with a large enough effect; inconclusive = small, poorly fitted or top-dose-only effect, or another doubt; inactive = no such curve, though single readings can be large; an effect the other way counts as inactive or inconclusive. Unless noted, % is scaled to controls: 0 for no effect and ±100 for the full control effect.
SMILES,IL1B secr inh,ELG1 repair inh,HT1080 IDH1KD tx,TDP1 cell CPT,TDP1 cell noCPT,HT1080-NT tox
COc1cc(OC)c2c(c1C(CCN1CCOCC1)c1ccc(N(C)C)cc1)OC(=O)CC2c1ccc(N(C)C)cc1 (centres undefined),0,-5%,-14%,16µM*,?,-4%
CCCNc1nc2c(c(=O)[nH]c(=O)n2C)n1CCc1ccccc1,26,-6%,0%,1%,-17%,-5%
COc1ccc(C(=O)CCNc2ccc3c(c2)OCCO3)cc1,-53*,?,-7%,15µM*,13µM*,4%
NS(=O)(=O)c1ccc(Sc2ccc3ccccc3c2)nc1,-88*,?,-23%,?,?,-24%
CCn1cc(S(=O)(=O)c2ccc(OC)cc2)c(=O)c2cc(F)c(N3CCC(C)CC3)cc21,·,·,·,?,26µM*,·
CC(=O)Nc1ccccc1-c1nc(CNC(=O)c2cccc(-n3cccn3)c2)c(C)o1,·,·,·,10%[9.04 µM],-3%,·
NC(=O)c1cc2c3ccccc3ccn2c1-c1ccccc1,-91*,?,?,0.18µM*,0.21µM*,1.6µM*
CCN(C)C1CN(Cc2cn(Cc3cc(C)cc(C)c3)nn2)S(=O)(=O)C1 (centres undefined),-52*,·,7%,-1%,-23%,16%
Cc1ccc(NC(=O)Cn2cc(C(=O)C3CC3)c3ccccc32)cc1C,·,·,·,?,-20%,·
O=C(NCCc1ccc(F)cc1)C(=O)NCC(c1ccco1)S(=O)(=O)c1ccccc1 (centres undefined),·,·,·,-2%,-7%,·
CC1Cc2cc(S(=O)(=O)N3CCCCC3C)ccc2N1C(=O)C1CCC1 (centres undefined),10,?,-1%,?,?,?
CC1(c2ccccc2)NC(=O)N(CC(=O)Nc2ccc(N3CCOCC3)cc2)C1=O (centres undefined),-4,16%,-1%,?,13%,-7%
COc1ccc(NC(=O)CN(Cc2ccco2)Cc2ccco2)cc1S(=O)(=O)N1CCCCC1,-19,?,-1%,23µM*,?,-7%
CCOC(=O)c1cccc(-n2c(C)nc3ccccc3c2=O)c1,5,4%,0%,-7%,-18%,1%
O=C(CSC1=NCCN1)NC(c1ccccc1)c1ccccc1,-105*,23%,?,?,21µM*,?
O=C(NCC1CCCO1)c1cn(Cc2ccccc2)nc1-c1ccc(Cl)cc1 (centres undefined),-15,?,-5%,-12%,?,-4%
CCCCCCCNC(=O)C1(CC2CC(c3ccc(Cl)cc3)=NO2)CCN(C(=O)C2CCCC2)CC1 (centres undefined),1,-10%,5%,?,?,0%
CCOc1ccc(C(=O)C(C)OC(=O)CN2C(=O)NC(C)(C)C2=O)cc1 (centres undefined),22,21%,0%,-10%,?,3%
COc1cc(NC(=O)CC(C)S(=O)(=O)c2ccc3c(c2)CCN3C(C)=O)cc(OC)c1OC (centres undefined),·,·,·,-15%,-13%,·
COc1ccc(C(=O)N2CCC3(CCCN(c4ncccn4)C3)CC2)cc1,·,·,·,2%,?,·
CN(C)S(=O)(=O)N1CCC(Oc2ccc(C(=O)NCC(C)(C)CO)cc2)CC1,21,1%,-13%,9%,?,-12%
Cc1cc(C)c(C)c(S(=O)(=O)N2CCC(C(=O)NCc3cccs3)CC2)c1C,0,·,-10%,-26%,?,-18%
Cc1cnc(CNc2cc(-c3ccc(N(C)C)cc3)ncn2)cn1,·,·,·,-27%,-12%,·
CCCN1CNc2c(c(=O)[nH]c(=S)n2CCc2ccc(OC)cc2OC)C1,·,·,8%,?,13µM*,0%
c1ccc2c(NC3CCNCC3)nc(-c3ccoc3)nc2c1,·,·,·,-3%,-3%,·
SMILES,IL1B secr inh,ELG1 repair inh,HT1080 IDH1KD tx,TDP1 cell CPT,TDP1 cell noCPT,HT1080-NT tox
Cc1cc2nc(-c3ccc(SCc4ccccc4C#N)nc3)[nH]c2cc1C,?,?,-25%,?,16µM*,?
Cc1ccccc1Nc1nnc(SCc2nc3ccccc3c(=O)[nH]2)s1,·,0%,·,·,·,·
COc1ccc(-c2cc(C(=O)N3CCN(C(c4ccccc4)c4ccccc4)CC3)no2)cc1,-5,-3%,-16%,23µM*,?,-1%
CN(C)C(CNC(C(=O)Nc1ccc(F)cc1)c1ccccc1)c1ccccc1 (centres undefined),-80*,18%,-27%,-20%,?,-27%
CCOC(=O)C1=C[C@@H](C2CCCCC2)N(S(=O)(=O)c2ccc([N+](=O)[O-])cc2)[C@H]1c1ccccc1,-19,·,8.2µM*,21µM*,?,?
CCC(C)NC(=O)CSc1nc2n[nH]c(C)c2c(=N)n1-c1cc(Cl)ccc1C (centres undefined),·,·,·,?,16µM*,·
Cc1ccc(NC(=O)COC(=O)c2cccc(C)c2[N+](=O)[O-])cc1S(=O)(=O)N1CCCCC1,0,?,-5%,16µM*,?,-8%
Cc1nc2ccc(NC(=O)c3ccc(Cl)c(S(=O)(=O)N(C)c4ccccc4)c3)cc2s1,-17,?,?,13µM*,3.3µM*,?
CCOC(=O)c1cnc(-n2nc(C)cc2C)nc1NCCc1ccccc1,18,?,5%,6.5µM*,5.2µM*,11%
O=C(c1ccccc1Br)N(Cc1ccccc1)c1ccccc1,-57*,?,-9%,21µM*,12µM*,-10%
Nc1ncnc2c1nc(Cl)n2C1OC(CO)C(O)C1O (centres undefined),·,·,·,0.37µM*,0.46µM*,·
Cc1nn2c(=O)cc(CSCC(=O)Nc3ccccc3Cl)nc2s1,-5,0%,-4%,-8%,34%,-1%
CCN(C(=O)c1cccnc1SC)C12CC3CC(CC(C3)C1)C2,18,-8%,?,?,21µM*,-25%
